Experimental data taken from PubChem BioAssay AID485341 (National Center for Advancing Translational Sciences (NCATS), 2010).
The campaign covered roughly 330,000 compounds. About 1,700 (0.52%) were called active. A call without a number means that no potency is given here. The call rests on the fitted dose curve; in most records, active means well fitted inhibition curve with a large enough effect; inconclusive means small, poorly fitted or top-dose-only effect; inactive means no such curve, though single readings can be large or run the other way. The sample as a whole holds a higher share of actives than the screen did.

target: Beta-lactamase (Escherichia coli (strain K12)) (UniProt P00811); test: qHTS Inhibitors of AmpC Beta-Lactamase (assay without detergent); conditions: AmpC nitrocefin hydrolysis, absorbance 480 nm, 0.0001% Triton; series mostly up to 57.1 µM; further: nearly all actives have a fitted effect of over 20% in size
Experimental: NIH Molecular Libraries Probe Production Network [MLPCN] NIH Chemical Genomics Center [NCGC] Assay Provider: Professor Brian Shoichet, UCSF Assay Overview: This aggregation profiling approach exploits the sensitivity of aggregate formation to detergent. Inhibition of b-lactamase is measured in the presence and absence of 0.01% Triton X-100. This particular assay had the prescence of 0.01% Triton X-100. See Pubchem assay "Promiscuous and Specific Inhibitors of AmpC Beta-Lactamase (assay without detergent)" for related screen. Compounds that inhibit only in the absence of detergent are considered likely promiscuous aggregators. A screen of 1,030 compounds was performed in Brian Shoichet's lab in 96-well format. AmpC activity was measured by following the absorbance at 480 nm. Nitrocefin is a chromogenic substrate: while nitrocefin is yellow (lmax 390 nm), the product of its hydrolysis is red (lmax 486 nm, 17,000 M-1). AmpC beta lactamase was provided by Shoichet Lab, UCSF.
Buffer: 20 mM phosphate buffer, pH 7.0 Triton X-100: No Detergent screen: 0.0001%, Detergent screen: 0.01%. Reagents/Controls: Buffer in columns 3 and 4 as negative control (no enzyme). 5.3 nM AmpC in columns 1, 2, 5-48. Titration of UCSF compound 9 control (from 10 mM, then 1:2) pin-transferred to column 2. Column 1 is neutral (100% activity). Assay Steps: Six uL of reagents were dispensed to 1536-well Greiner black clear bottom plates. Compounds and controls (23 nL) were transferred via Kalypsys PinTool. The plates were incubated for 15 min at room temperature, and then 2 uL of 800 uM solution of nitrocefin was added to start the reaction. The plates were immediately transferred to and read every 20 seconds for 4 min on ViewLux (Perkin-Elmer) High-throughput CCD imager using 480 nm absorbance protocol. During dispense, reagent bottles were kept submerged into 4 deg C water bath. Keywords: NIH Roadmap, MLSCN, MLI, MLSMR, qHTS, NCGC, AmpC Beta-Lactamase, Aggregation
Potency means the concentration at half of the fitted maximal effect.

Beta-lactamase (Escherichia coli (strain K12)), sequence (P00811 whole entry, looked up): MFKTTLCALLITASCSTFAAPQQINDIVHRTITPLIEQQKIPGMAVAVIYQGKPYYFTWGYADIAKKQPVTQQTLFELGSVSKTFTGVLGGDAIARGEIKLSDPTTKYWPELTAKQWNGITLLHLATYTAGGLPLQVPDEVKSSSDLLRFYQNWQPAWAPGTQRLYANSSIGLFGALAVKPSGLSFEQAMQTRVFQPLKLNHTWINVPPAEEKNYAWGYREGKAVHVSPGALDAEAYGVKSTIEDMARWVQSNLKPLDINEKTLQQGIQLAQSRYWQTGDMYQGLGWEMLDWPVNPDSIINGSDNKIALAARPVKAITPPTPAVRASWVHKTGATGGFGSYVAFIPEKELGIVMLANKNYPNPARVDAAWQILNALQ

SMILES	Potency
O=C(NCC(c1ccco1)N1CCc2ccccc21)c1cccc(F)c1 (configuration not stated)	inactive
CCn1nnc(NC(=O)c2c(OC)cccc2OC)n1	inactive
CCN(CC)S(=O)(=O)c1ccc2nc(COC(=O)c3n[nH]c4ccccc34)[nH]c2c1	22.4 µM (active)
CC(C)C(=O)Nc1nnc(Sc2ccc(N(C)C)cc2)s1	inactive
Cc1c(C(=O)N(C)CCc2cnn(C)c2)oc2c(F)cccc12	inactive
CCOC(=O)c1ccc(NC(=O)CS(=O)(=O)c2cn(CC)c3ccccc23)cc1	inactive
COc1cc(OC)cc(C(=O)NNC(=O)CNC(=O)c2ccc(Br)o2)c1	inactive
CCCn1nc2cc(C(=O)NCc3ccccc3)ccc2c1OCC	inactive
Cc1ccc(S(=O)(=O)N2CCCC2CO)cc1 (configuration not stated)	inactive
O=C(O)CN1c2cccc3cccc(c23)S1(=O)=O	inactive
COc1ccc(COC(=O)c2n[nH]c3ccccc23)cc1F	inactive
Cc1ccc(C(=O)NNc2ncnc3ccccc23)cc1	inactive
COC(=O)CCC(=O)N1CCCC(CO)(Cc2ccccc2)C1 (configuration not stated)	inactive
Cc1cc(NC(=O)CSCc2ccccc2C)no1	inactive
CCc1ccc(-n2c(=S)sc3c(=O)n(-c4ccccc4OC)c(=S)[nH]c32)cc1	inactive
CC(=O)Nc1cccc(C(=O)OCC(=O)Nc2nnc(-c3ccccc3)o2)c1	inactive
N#CCC(=O)Nc1ccc(C(=O)OCC(=O)Nc2sc3c(c2C#N)CCCC3)cc1	14.1 µM (active)
CCOC(=O)c1sc(NC(=O)CSc2n[nH]c(CC)n2)nc1C	inactive
COC(=O)c1ccc(NC(=O)CSc2nnc(Cc3cccn3C)n2-c2ccc(F)cc2)cc1	inactive
Cc1ccc(-n2c(C)cc(/C=C(\C#N)C(=O)NCC3CCCO3)c2C)cc1 (configuration not stated)	inactive
Cc1ccc(S(=O)(=O)N(Cc2ccccc2)c2ccccn2)cc1[N+](=O)[O-]	inactive
Cc1ccc2c(c1)C(c1ccccc1)N(C(=O)c1ccc(F)cc1)CC(=O)N2 (configuration not stated)	inactive
CCC(=O)N(Cc1ccccc1)c1ccccn1	inactive
CCCCn1c(N)c(N(CCOC)C(=O)COc2c(C)cccc2C)c(=O)[nH]c1=O	inactive
Cn1c2cc(B(O)O)sc2c2cnn(Cc3ccccc3F)c(=O)c21	2.82 µM (active)
Cc1ccc(C)c(NC(=O)CSc2nnc(Cc3cccn3C)n2-c2ccc(F)cc2)c1	inactive

SMILES	Potency
Cc1ccc(NC(=O)CC2S/C(=N/N=C3\CCCc4ccccc43)NC2=O)cc1 (configuration not stated)	3.16 µM (active)
COC(=O)Nc1ccc(S(=O)(=O)N2CCN(CCN3C(=O)C4C5C=CC(C5)C4C3=O)CC2)cc1 (configuration not stated)	inactive
Cc1ccc(NC(=O)CCCNC(=O)c2ccc(Cl)cc2)cc1S(=O)(=O)N1CCCCC1	inactive
CC(C)CN(C(=O)COC(=O)c1ccc2ccccc2c1)c1c(N)n(Cc2ccccc2)c(=O)[nH]c1=O	inactive
O=c1cc(CO)oc(C(Nc2cccc(C(F)(F)F)c2)c2ccccn2)c1O (configuration not stated)	inactive
Cn1c2c(c(=O)n(C)c1=O)C(c1cccc([N+](=O)[O-])c1)Nc1ccccc1O2 (configuration not stated)	inactive
Cc1cc2ccccc2n1CCNC(=O)COc1ccc2ccccc2c1	10 µM (active)
CCOCCn1[nH]c2ccccc2c1=O	inactive
O=C1CCC(=O)N(c2ccccc2)N1	inactive
Cc1nn(Cc2ccc(F)cc2)c(C)c1NC(=O)c1noc2c1CCc1ccccc1-2	11.2 µM (active)
Cc1ccc(CNC(=O)CC(NC(=O)c2ccccc2)c2ccccc2)cc1 (configuration not stated)	inactive
COc1cccc(N(CC(=O)NCc2ccccc2)C(=O)CCC(=O)Nc2nccs2)c1	inactive
CCCOC(=O)c1[nH]c2c(c1C)C(=O)CC(c1cc(OC)c(OC)c(OC)c1)C2 (configuration not stated)	2.51 µM (active)
O=C(O)CCN=C1CCc2ccccc2N1	inactive
COCCOC(=O)c1[nH]c2c(c1C)C(=O)CC(c1ccc(OC)cc1)C2 (configuration not stated)	inactive
Cc1csc(=O)n1CC(=O)OCC(=O)N(CC(C)C)c1c(N)n(Cc2ccccc2)c(=O)[nH]c1=O	inactive
CCOc1c2ccc(C(=O)NCc3ccc4c(c3)OCO4)cc2nn1C	0.316 µM (active)
O=C(N/N=C/c1cc(Cl)cc([N+](=O)[O-])c1O)C(O)(c1ccccc1)c1ccccc1	10 µM (active)
CS(=O)(=O)N1CCN(C(=O)CSc2ccccc2)CC1	inactive
CCOc1c2ccc(C(=O)NCc3ccc(OC(F)(F)F)cc3)cc2nn1C	inactive
O=C(COC(=O)c1ccccc1Cl)NC1CCCCCCC1	inactive
Cc1ccc(Sc2cc(N3CCOCC3)nc(-c3ccccc3)n2)cc1	inactive
Cn1c(=O)c2c(SCC(=O)N3CCOCC3)nc(C3CC3)nc2n(C)c1=O	10 µM (active)
COC(=O)c1ccc(CSc2nnc(NC(C)C)s2)cc1	inactive
CCOCCCNC(=O)c1ccc(CS(=O)(=O)c2cccc(C(F)(F)F)c2)o1	inactive
CC(C)(C)C(=O)N(Cc1ccccc1)c1ccccn1	inactive

SMILES	Potency
CCOC(=O)C1CCCN(C(=O)CSc2nnc3nc(C)cc(C)n23)C1 (configuration not stated)	inactive
CC(=O)NCc1ccc(-c2csc(NC(=O)CCCc3nc4ccccc4c(=O)[nH]3)n2)cc1	inactive
CCCc1noc2c1/C(=N\O)CCC2	inactive
O=C(CN1CCCC1)Nc1sc2c(c1C(=O)Nc1ccccc1)CCCC2	inactive
Cc1cc(NC(=O)COn2nnc3ccccc32)no1	inactive
CSc1ccccc1NC(=O)C(C)N1C(=O)c2ccccc2S1(=O)=O (configuration not stated)	inactive
COc1ccc(-c2nc(CCNC(=O)c3ccc(Br)o3)cs2)cc1	44.7 µM (active)
N#Cc1ccccc1Sc1ccccc1C(=O)OCC(=O)NC1CCCCC1	35.5 µM (active)
CC1=CC2=NC(=O)CC(C)(C(=O)N(CC(=O)NC(C)(C)C)Cc3ccccc3)N2C=C1 (configuration not stated)	inactive
O=C(CSc1nc2ccccc2c(=O)[nH]1)Nc1nc(-c2ccc(Br)cc2)cs1	inactive
Fc1cccc(Cc2noc(CN3CCN(c4cnccn4)CC3)n2)c1	inactive
COc1ccccc1NC(=O)CSc1nnc(Cc2cccn2C)n1-c1ccc(F)cc1	1.41 µM (active)
COc1ccc(CCNC(=O)C(=O)NCC2CCCN2S(=O)(=O)c2cccs2)cc1OC (configuration not stated)	31.6 µM (active)
O=C(Cc1cccs1)Nc1nnc(SCc2ccc(F)cc2)s1	inactive
O=C(CSc1nc(O)c(Cc2ccccc2)c(=O)[nH]1)Nc1nc2c(s1)CCCC2	inactive
COc1ccc(-n2nnnc2SCC(=O)c2ccc(OC)c(OC)c2)cc1	inactive
CC1=C[C@H]2Cc3cc(C)cc(C)c3S(=O)(=O)[C@@H]2C=C1	inactive
O=C(/C=C/c1ccccc1)Oc1coc(CSc2ncccn2)cc1=O	inactive
O=S(=O)(Nc1cccc(-c2ccc(N3CCOCC3)nn2)c1)c1ccc(Cl)c(Cl)c1	inactive
O=C(CCc1ccccc1Cl)Nc1ccc(S(=O)(=O)Nc2nccs2)cc1	inactive
Cc1ccc(C(=O)NNC(=O)c2ccc3c(c2)OCCO3)cc1	inactive
O=C1OC(OC(=O)c2ccccc2Br)C(N2CCOCC2)=C1Cl (configuration not stated)	4.47 µM (active)
CN(CCC1CCOCC1)C(=O)CC1C(=O)NCCN1Cc1cccc(F)c1 (configuration not stated)	inactive
COc1ccc(CSc2nnnn2-c2ccc(O)cc2)cc1F	22.4 µM (active)
CC(C)C(=O)N1CC(=O)Nc2ccc(F)cc2C1c1ccc(F)cc1 (configuration not stated)	inactive
CCN(C(=O)COC(=O)C1CCN(S(=O)(=O)c2ccc(C)c(C)c2)CC1)C1CCS(=O)(=O)C1 (configuration not stated)	inactive

SMILES	Potency
O=C(NCc1ccc(Cl)cc1)C(=O)NCC1CCCN1S(=O)(=O)c1cccs1 (configuration not stated)	35.5 µM (active)
Nc1cc(N)nc(SCC(=O)Nc2cccc(S(=O)(=O)N3CCCCC3)c2)n1	25.1 µM (active)
Oc1c(CN2CCCC2)cc(COCc2ccccc2)c2cccnc12	inactive
CSCC[C@H](NC(=O)N1CCn2c1nc1ccccc12)C(=O)NCc1ccc2c(c1)OCO2	inactive
CN(C)S(=O)(=O)c1ccc(NC(=O)COC(=O)c2n[nH]c3ccccc23)cc1	inactive
Cc1nc(SCC(=O)N2CC(=O)Nc3ccccc32)c2c(C)c(C)sc2n1	inactive
COc1ccc(CSc2nnnn2-c2ccc(C(=O)O)cc2)cc1	inactive
O=C(CSc1nnc2ccccn12)c1ccccc1	44.7 µM (active)
O=C(CSc1nnc(-c2cccs2)n1Cc1ccccc1)N1CCc2ccccc2C1	inactive
CCC(C)Cn1c(O)cc2nn(-c3nc4ccccc4s3)c(=O)c-2c1C (configuration not stated)	17.8 µM (active)
COc1ccccc1C(=O)NCC(=O)OCC(=O)Nc1nnc(-c2ccccc2)o1	inactive
Cc1cc2ncn(CCCCOc3ccccc3)c2cc1C	inactive
Cn1nccc1/C=N\NC(=O)c1ccc(Cl)cc1	inactive
O=C(COC(=O)c1ccccc1SCC(=O)NC1CCCCC1)NC1CCCCC1	inactive
CCCOC(=O)c1[nH]c2c(c1C)C(=O)CC(c1cccs1)C2 (configuration not stated)	inactive
CC1(C)C2CC=C(/C=N/NC(=O)C3CC3)C1C2 (configuration not stated)	inactive
Cc1ccc(Cc2cnc(N)s2)o1	inactive
COc1ccc(C(=O)O)cc1S(=O)(=O)NCc1cccnc1	inactive
COc1ccc(C)cc1Nc1nc(C)nc2c1oc1ccccc12	inactive
CCC(C)NC(=O)c1ccccc1NC(=O)c1ccccc1N(C)S(C)(=O)=O (configuration not stated)	inactive
Cc1nc(N2CCCC2C(=O)O)c2oc3ccccc3c2n1 (configuration not stated)	inactive
COc1cccc(Nc2nnc(SCC(=O)N3CC(=O)Nc4ccccc43)s2)c1	inactive
CC(=O)N1C(=O)/C(=C2\SC(=S)N(NC(=O)c3ccc(O)cc3)C2=O)c2ccccc21	20 µM (active)
O=C(O)CCCC(=O)Nc1ccc(Oc2cccc(C(F)(F)F)c2)nc1	inactive
